According to PubChem BioAssay (EPA / NIEHS):
“And” between values parts separate entries of the source, which are not always exact repeats. Equal values may be shown once. Records with an inconclusive call do not appear. A structure can be active in one record and inactive in another. The source made the active and inactive calls. Rule for the calls, unless noted: active = hit-call score of the fitted dose curve at least 0.9, where 1 is the maximum; inactive = score below 0.9.

How the values were obtained:
[1] = read-out: Macrophage colony-stimulating factor (MCSF), CSF1 (gene 1435); assay: BSK_LPS_MCSF: BioMAP Diversity Plus: LPS Assay for Macrophage colony-stimulating factor (MCSF) Biomarker Activity (AID 2283083); conditions: primary human HUVEC with PBMC; actives raise or lower the signal
Procedure, shortened: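 Bidirectional fit versus DMSO of ELISA-measured M-CSF in co-cultured human umbilical vein endothelial cells and PBMC, sampled 24 h after dosing.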

[2] = read-out: Tumor necrosis factor (Homo sapiens) (UniProt P01375); assay: BSK_LPS_TNFa: BioMAP Diversity Plus: LPS Assay for Tumour Necrosis Factor alpha (TNFa) Biomarker Activity (AID 2283085); conditions: primary human HUVEC with PBMC; actives raise or lower the signal
Procedure, shortened: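 Human umbilical vein endothelial cells co-cultured with PBMC and stimulated with LPS. TNFa was measured by ELISA 24 h after chemical dosing, fitted bidirectionally relative to DMSO.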

[3] = read-out: Vascular cell adhesion molecule 1 (VCAM1), VCAM1 (gene 7412); assay: BSK_LPS_VCAM1: BioMAP Diversity Plus: LPS Assay for Vascular cell adhesion molecule 1 (VCAM1) Biomarker Activity (AID 2283086); conditions: primary human HUVEC with PBMC; actives raise or lower the signal
Procedure, shortened: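 Human umbilical vein endothelial cells co-cultured with PBMC and stimulated with LPS; VCAM-1 measured by ELISA 24 h after dosing. Bidirectional curve fitting against DMSO baseline; cytotoxicity tracked in parallel by SRB total-protein staining.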

[4] = read-out: CD38, CD38 (gene 952); assay: BSK_SAg_CD38: BioMAP Diversity Plus: SAg Assay for CD38 Biomarker Activity (AID 2283087); conditions: primary human HUVEC with PBMC; actives raise or lower the signal
Procedure, shortened: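 Human HUVEC plus PBMC co-culture stimulated with superantigen; CD38 measured by ELISA 24 h after chemical dosing. Fluorescence read-out, bidirectional fit against DMSO; cytotoxicity tracked in parallel by SRB and Alamar Blue.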

[5] = read-out: CD40, CD40 (gene 958); assay: BSK_SAg_CD40: BioMAP Diversity Plus: SAg Assay for CD40 Biomarker Activity (AID 2283088); conditions: primary human HUVEC with PBMC; actives raise or lower the signal
Procedure, shortened: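 Endpoint derived by fitting increases or decreases versus DMSO controls. CD40 is detected by fluorescence ELISA in a human vascular co-culture of endothelium and PBMC at 24 h.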

[6] = read-out: CD69, CD69 (gene 969); assay: BSK_SAg_CD69: BioMAP Diversity Plus: SAg Assay for CD69 Biomarker Activity (AID 2283089); conditions: primary human HUVEC with PBMC; actives raise or lower the signal;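 for AC50: cell surface CD69 protein quantified by ELISA with fluorescence detection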
Procedure, shortened: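 Values derive from bidirectional fitting relative to DMSO vehicle. Cells: umbilical vein endothelium plus peripheral blood mononuclear cells, treated 24 h before fluorescent ELISA for CD69.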

[7] = read-out: Monocyte Chemoattractant Protein-1 (MCP1), CCL2 (gene 6347); assay: BSK_SAg_MCP1: BioMAP Diversity Plus: SAg Assay for Monocyte Chemoattractant Protein-1 (MCP1) Biomarker Activity (AID 2283090); conditions: primary human HUVEC with PBMC; actives raise or lower the signal
Procedure, shortened: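 MCP-1 levels in the endothelial–PBMC SAg co-culture were quantified by ELISA at 24 h post-dosing; both increases and decreases versus DMSO scored. Cytotoxicity monitored by SRB total protein in parallel cultures.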

[8] = read-out: Monokine induced gamma interferon (MIG), CXCL9 (gene 4283); assay: BSK_SAg_MIG: BioMAP Diversity Plus: SAg Assay for Monokine induced gamma interferon (MIG) Biomarker Activity (AID 2283092); conditions: primary human HUVEC with PBMC; actives raise or lower the signal
Procedure, shortened: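 Values reflect bidirectional fitting of ELISA-measured MIG against DMSO vehicle, taken 24 h after dosing of a co-culture of human umbilical vein endothelial cells and peripheral blood mononuclear cells.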

[9] = BSK_SAg_PBMCCytotoxicity: PBMC Cytotoxicity Assessment in the BioMAP Diversity Plus: SAg Assay (AID 2283093); conditions: primary human HUVEC with PBMC;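 note: PBMC viability measured as Alamar Blue reduction fluorescence at 546/580 nm; fitted both ways against DMSO so a hit may be loss or gain of signal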;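 for AC50: PBMC superantigen activated with SEB plus TSST-1 one hour after compound addition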
Procedure, shortened: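 Compound added to 75,000 PBMC/well for 1 h; SEB and TSST-1 then added at 20 ng/mL final each; 90 h incubation; Alamar Blue 6 h; read 546/580 nm ex/em. Activity fitted bidirectionally relative to DMSO baseline.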

[10] = read-out: Interleukin-8 (IL8), CXCL8 (gene 3576); assay: BSK_SAg_IL8: BioMAP Diversity Plus: SAg Assay for Interleukin-8 (IL8) Biomarker Activity (AID 2283094); conditions: primary human HUVEC with PBMC; actives raise or lower the signal
Procedure, shortened: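 Human umbilical vein endothelial cells co-cultured with PBMC, stimulated with superantigen; IL-8 measured by ELISA 24 h after chemical dosing. Bidirectional fitting versus DMSO; SRB staining in parallel cultures tracks cytotoxicity.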

[11] = BSK_SAg_SRB: Viability Assessment in the BioMAP Diversity Plus: SAg Assay (AID 2283096); conditions: primary human HUVEC with PBMC;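 note: cells read one day after compound addition; hits may be either gain or loss of signal compared with DMSO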
Procedure, shortened: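 Total protein by sulforhodamine B staining, 24 h after dosing, in HUVEC–PBMC co-culture; DMSO-referenced bidirectional fitting.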

[12] = read-out: E-selectin (Homo sapiens) (UniProt P16581); assay: BSK_SAg_Eselectin: BioMAP Diversity Plus: SAg Assay for Eselectin Biomarker Activity (AID 2283091); conditions: primary human HUVEC with PBMC; actives raise or lower the signal
Procedure, shortened: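 Endpoint values derive from bidirectional fitting relative to DMSO, using ELISA-measured E-selectin in a human vascular co-culture (umbilical vein endothelium plus PBMC) sampled 24 h after dosing.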

[13] = BSK_SAg_Proliferation: Cell Proliferation Assessment in the BioMAP Diversity Plus: SAg Assay (AID 2283095); conditions: primary human HUVEC with PBMC
Procedure, shortened: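 Human umbilical vein endothelial cells co-cultured with PBMC; sulforhodamine B total-protein staining (0.1% SRB after 10% TCA fixation, absorbance 560 nm) at 96 h in sub-confluent culture. Fitted bidirectionally against DMSO.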

[14] = molecular target: human CYP2B6, CYP2B6 (gene 1555) (UniProt P20813); assay: NVS_ADME_hCYP2B6: NovaScreen (NVS) CYP450-related Enzyme Activity (ADME) Assay for human CYP2B6 (AID 2283101; active = hit-call score of the fitted dose curve at least 0.9, where 1 is the maximum)
Chain of human CYP2B6, CYP2B6 (gene 1555) (P20813 whole entry, looked up): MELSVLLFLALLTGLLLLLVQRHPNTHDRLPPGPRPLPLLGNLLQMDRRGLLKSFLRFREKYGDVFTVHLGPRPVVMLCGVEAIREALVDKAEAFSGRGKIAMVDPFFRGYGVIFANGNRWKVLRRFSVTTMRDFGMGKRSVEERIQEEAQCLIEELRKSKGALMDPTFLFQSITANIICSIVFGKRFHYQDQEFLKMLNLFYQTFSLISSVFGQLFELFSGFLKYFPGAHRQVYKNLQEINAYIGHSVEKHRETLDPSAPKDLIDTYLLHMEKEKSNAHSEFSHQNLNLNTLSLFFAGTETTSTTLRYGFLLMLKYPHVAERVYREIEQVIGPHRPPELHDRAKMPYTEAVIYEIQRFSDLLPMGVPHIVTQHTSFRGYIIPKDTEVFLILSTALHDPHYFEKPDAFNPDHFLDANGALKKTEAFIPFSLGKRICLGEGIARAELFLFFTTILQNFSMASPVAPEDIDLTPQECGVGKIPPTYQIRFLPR
Procedure, shortened: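 Compounds were first screened in duplicate at 10 uM against recombinant enzyme, with the fluorescent product measured after 1 hour. Active compounds were retested over a concentration series. Loss of fluorescence versus acetonitrile control was scored as reduced enzyme activity.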

[15] = molecular target: human CYP1A1, CYP1A1 (gene 1543) (UniProt P04798); assay: NVS_ADME_hCYP1A1: NovaScreen (NVS) CYP450-related Enzyme Activity (ADME) Assay for human CYP1A1 (AID 2283100; active = hit-call score of the fitted dose curve at least 0.9, where 1 is the maximum)
Chain of human CYP1A1, CYP1A1 (gene 1543) (P04798 whole entry, looked up): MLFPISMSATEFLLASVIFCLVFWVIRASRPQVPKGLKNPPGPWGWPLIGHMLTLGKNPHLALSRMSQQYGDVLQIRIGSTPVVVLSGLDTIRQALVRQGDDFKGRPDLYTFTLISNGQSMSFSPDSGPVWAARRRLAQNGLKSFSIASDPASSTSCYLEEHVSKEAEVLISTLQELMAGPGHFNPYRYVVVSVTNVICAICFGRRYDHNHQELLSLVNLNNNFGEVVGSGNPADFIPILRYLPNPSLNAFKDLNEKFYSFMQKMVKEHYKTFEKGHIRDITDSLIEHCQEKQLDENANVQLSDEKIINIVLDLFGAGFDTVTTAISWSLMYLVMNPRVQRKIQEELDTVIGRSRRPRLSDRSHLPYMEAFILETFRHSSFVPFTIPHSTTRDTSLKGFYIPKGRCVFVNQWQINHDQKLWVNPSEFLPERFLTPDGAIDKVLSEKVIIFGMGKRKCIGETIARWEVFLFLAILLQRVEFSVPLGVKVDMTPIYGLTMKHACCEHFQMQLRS
Procedure, shortened: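 Inhibition of recombinant CYP1A1 turnover was assessed fluorometrically in a biochemical format 1 h after compound exposure. Testing began at 10 uM in duplicate and progressed to concentration series reaching 20 uM, with on-plate positive and negative controls.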

[16] = molecular target: human CYP1A2, CYP1A2 (gene 1544) (UniProt P05177); assay: NVS_ADME_hCYP1A2: NovaScreen (NVS) CYP450-related Enzyme Activity (ADME) Assay for human CYP1A2 (AID 2283102; active = hit-call score of the fitted dose curve at least 0.9, where 1 is the maximum;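 note: fluorescence from turnover of a fluorogenic substrate by recombinant insect-cell CYP1A2; potency for inhibition since loss of fluorescence marks reduced CYP1A2 activity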)
Chain of human CYP1A2, CYP1A2 (gene 1544) (P05177 whole entry, looked up): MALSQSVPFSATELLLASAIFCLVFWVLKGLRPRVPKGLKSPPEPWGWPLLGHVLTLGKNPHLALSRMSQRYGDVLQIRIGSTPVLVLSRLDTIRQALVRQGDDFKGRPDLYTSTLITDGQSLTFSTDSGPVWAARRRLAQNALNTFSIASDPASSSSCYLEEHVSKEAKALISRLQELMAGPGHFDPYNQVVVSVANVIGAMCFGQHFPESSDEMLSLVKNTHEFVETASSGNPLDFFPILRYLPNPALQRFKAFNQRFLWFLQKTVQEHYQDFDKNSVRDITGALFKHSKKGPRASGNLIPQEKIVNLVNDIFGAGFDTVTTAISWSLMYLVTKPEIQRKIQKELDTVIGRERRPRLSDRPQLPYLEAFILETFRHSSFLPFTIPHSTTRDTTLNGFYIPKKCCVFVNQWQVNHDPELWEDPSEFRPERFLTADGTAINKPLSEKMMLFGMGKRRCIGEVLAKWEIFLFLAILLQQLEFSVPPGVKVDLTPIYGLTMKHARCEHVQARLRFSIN
Procedure, shortened: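 Inhibition scored as decrease in fluorescent product versus acetonitrile negative control. Enzyme: insect-cell recombinant human CYP1A2, substrate-specific, cell-free. Reading at 0.5 h; 10 uM duplicate initial screen with positive and negative controls on every plate.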

[17] = molecular target: human CYP19A1, CYP19A1 (gene 1588) (UniProt P11511); assay: NVS_ADME_hCYP19A1: NovaScreen (NVS) CYP450-related Enzyme Activity (ADME) Assay for human CYP19A1 (AID 2283098; active = hit-call score of the fitted dose curve at least 0.9, where 1 is the maximum;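 for AC50: potency for inhibitors seen as loss of fluorescent enzyme signal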)
Chain of human CYP19A1, CYP19A1 (gene 1588) (P11511 whole entry, looked up): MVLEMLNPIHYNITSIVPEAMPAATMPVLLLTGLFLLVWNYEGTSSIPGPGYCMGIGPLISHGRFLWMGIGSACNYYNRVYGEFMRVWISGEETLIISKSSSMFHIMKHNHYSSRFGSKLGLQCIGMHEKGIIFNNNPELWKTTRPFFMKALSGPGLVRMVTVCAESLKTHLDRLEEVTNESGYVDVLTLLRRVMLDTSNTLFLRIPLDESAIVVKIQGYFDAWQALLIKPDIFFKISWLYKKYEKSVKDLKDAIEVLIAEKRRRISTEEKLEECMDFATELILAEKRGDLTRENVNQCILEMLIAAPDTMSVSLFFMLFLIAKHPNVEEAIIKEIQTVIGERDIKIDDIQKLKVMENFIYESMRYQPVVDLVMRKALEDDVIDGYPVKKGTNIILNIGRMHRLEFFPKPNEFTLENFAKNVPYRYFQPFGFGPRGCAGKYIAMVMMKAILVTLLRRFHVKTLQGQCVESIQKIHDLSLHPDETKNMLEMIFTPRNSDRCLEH
Procedure, shortened: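 Biochem, cell-free; recombinant enzyme + specific substrate; fluorescence intensity at 0.5 h post-dose; 10 uM duplicate primary, conc. series for actives; acetonitrile = negative control/baseline; positive and negative controls on every plate.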

[18] = molecular target: human CYP2A6, CYP2A6 (gene 1548) (UniProt P11509); assay: NVS_ADME_hCYP2A6: NovaScreen (NVS) CYP450-related Enzyme Activity (ADME) Assay for human CYP2A6 (AID 2283099; active = hit-call score of the fitted dose curve at least 0.9, where 1 is the maximum)
Chain of human CYP2A6, CYP2A6 (gene 1548) (P11509 whole entry, looked up): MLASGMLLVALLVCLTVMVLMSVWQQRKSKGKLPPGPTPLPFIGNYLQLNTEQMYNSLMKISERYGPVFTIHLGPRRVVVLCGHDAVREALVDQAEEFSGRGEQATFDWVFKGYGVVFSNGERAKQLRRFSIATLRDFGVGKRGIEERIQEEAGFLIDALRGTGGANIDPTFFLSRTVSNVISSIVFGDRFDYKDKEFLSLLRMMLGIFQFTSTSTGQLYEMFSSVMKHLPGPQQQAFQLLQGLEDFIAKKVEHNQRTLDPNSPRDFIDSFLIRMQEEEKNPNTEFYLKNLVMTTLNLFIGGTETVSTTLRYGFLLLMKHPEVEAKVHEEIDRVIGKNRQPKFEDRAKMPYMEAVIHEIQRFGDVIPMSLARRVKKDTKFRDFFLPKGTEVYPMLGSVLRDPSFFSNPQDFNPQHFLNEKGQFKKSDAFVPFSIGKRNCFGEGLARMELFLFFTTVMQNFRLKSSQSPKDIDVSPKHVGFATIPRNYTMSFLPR
Procedure, shortened: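 Loss of fluorescence signal relative to acetonitrile vehicle reported CYP2A6 inhibition in a cell-free system using insect-cell-derived enzyme. Readings were taken at 0.5 h; top concentration in follow-up dose series was 20 uM.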

Measured: AC50

Chain of E-selectin (Homo sapiens) (P16581 whole entry, looked up): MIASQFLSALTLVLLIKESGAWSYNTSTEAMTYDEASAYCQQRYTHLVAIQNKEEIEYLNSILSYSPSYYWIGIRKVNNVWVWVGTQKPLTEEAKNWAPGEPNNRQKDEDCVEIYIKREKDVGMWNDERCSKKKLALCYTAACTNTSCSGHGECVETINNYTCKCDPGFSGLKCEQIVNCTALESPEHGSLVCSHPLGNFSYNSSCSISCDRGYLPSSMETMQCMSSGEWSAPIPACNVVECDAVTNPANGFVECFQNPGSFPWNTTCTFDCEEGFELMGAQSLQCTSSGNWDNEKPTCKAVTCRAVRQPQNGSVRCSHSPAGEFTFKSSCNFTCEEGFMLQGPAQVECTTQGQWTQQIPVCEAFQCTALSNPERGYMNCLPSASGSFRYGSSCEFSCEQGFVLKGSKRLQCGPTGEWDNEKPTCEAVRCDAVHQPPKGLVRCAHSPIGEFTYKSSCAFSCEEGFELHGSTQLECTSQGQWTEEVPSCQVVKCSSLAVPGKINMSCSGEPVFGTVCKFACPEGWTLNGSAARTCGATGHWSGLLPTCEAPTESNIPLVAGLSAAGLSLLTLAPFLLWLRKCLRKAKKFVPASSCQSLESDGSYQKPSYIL
Chain of Tumor necrosis factor (Homo sapiens) (P01375 whole entry, looked up): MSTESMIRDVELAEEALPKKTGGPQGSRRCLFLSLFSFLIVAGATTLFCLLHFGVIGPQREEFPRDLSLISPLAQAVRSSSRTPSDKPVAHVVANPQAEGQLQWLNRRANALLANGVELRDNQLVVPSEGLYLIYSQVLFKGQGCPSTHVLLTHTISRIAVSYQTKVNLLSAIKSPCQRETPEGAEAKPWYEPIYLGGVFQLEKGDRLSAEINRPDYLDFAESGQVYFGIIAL

C1CC2OC2CC1C1CO1 (configuration not stated)
not listed: [12] | [13] | [14] | [15] | [16] | [17] | [18]
inactive: all other assays above

CCC(C)c1cc([N+](=O)[O-])cc([N+](=O)[O-])c1O (configuration not stated)
active: [1] 20 µM | [3] 20 µM | [4] 18.7 µM | [5] 14.3 µM | [6] 12.4 µM | [7] 23.5 µM | [8] 31.7 µM | [9] 5.36 µM | [10] 8.89 µM | [11] 18 µM
inactive: [2]

O=C(O)C(F)(F)C(F)(F)C(F)(F)C(F)(F)C(F)(F)F
not listed: [12] | [13] | [14] | [15] | [16] | [17] | [18]
inactive: all other assays above

CCC(C)(c1ccc(O)cc1)c1ccc(O)cc1
active: [1] 20 µM | [3] 20 µM | [4] 25.6 µM | [5] 20 µM | [6] 20 µM | [7] 20 µM | [12] 16.8 µM | [9] 29.8 µM | [10] 16 µM | [13] 28.5 µM | [14] 4.81 µM
inactive: [2] | [8] | [11]

Cc1ccccc1[N+](=O)[O-]
not listed: [14] | [15] | [16] | [17] | [18]
inactive: all other assays above

C=CC(=O)NCNC(=O)C=C
not listed: [14] | [15] | [16] | [17] | [18]
inactive: all other assays above

Cc1ccccc1O
not listed: [14] | [15] | [16] | [17] | [18]
inactive: all other assays above

CC1=C2C[C@H]3[C@@H](CC=C4C[C@@H](O)CC[C@@]43C)[C@@H]2CC[C@]12O[C@@H]1C[C@H](C)CN[C@H]1[C@H]2C
not listed: [13] | [14] | [15] | [16] | [17] | [18]
inactive: all other assays above

CC#Cc1cc(C)nc(Nc2ccccc2)n1
active: [13] 28.3 µM | [15] 0.617 µM | [16] 1.96 µM
not listed: [12] | [14] | [17] | [18]
inactive: all other assays above

CCCCCCCCCc1ccc(O)cc1
active: [1] 23.6 µM | [2] 36.5 µM | [3] 22 µM | [4] 15.9 µM | [5] 20.3 µM | [6] 22.7 µM | [7] 29.8 µM | [12] 20 µM | [8] 33.7 µM | [9] 16.2 µM | [10] 20.2 µM | [13] 14.3 µM | [11] 23.8 µM

CC(C)(O)C(=O)Nc1ccc([N+](=O)[O-])c(C(F)(F)F)c1
inactive: [2] | [3] | [4] | [5] | [6] | [7] | [8] | [9] | [10] | [11] | [17]
active: [1] 23.1 µM | [17] 6.99 µM and 5.59 µM | [16] 3.38 µM

ClC1=C(Cl)[C@]2(Cl)[C@@H]3[C@@H]4C[C@@H]([C@H]5O[C@@H]45)[C@@H]3[C@@]1(Cl)C2(Cl)Cl
active: [2] 3.05 µM | [3] 14.4 µM | [4] 14.4 µM | [5] 11.2 µM | [11] 20 µM | [14] 3.88 µM
inactive: [1] | [6] | [7] | [12] | [8] | [9] | [10]

COc1ccc(O)c(C(C)(C)C)c1
active: [5] 28.9 µM | [9] 20 µM
inactive: [1] | [2] | [3] | [4] | [5] | [6] | [7] | [8] | [9] | [10] | [13] | [11] | [18] | [14]

Clc1ccc(C(Cl)(Cl)Cl)cc1
not listed: [12] | [14] | [15] | [16] | [17] | [18]
inactive: all other assays above

CC(c1ccc(O)cc1)(c1ccc(O)cc1)c1ccc(O)cc1
active: [1] 26.4 µM | [2] 32.6 µM | [3] 16.2 µM | [4] 24.5 µM | [5] 20.5 µM | [6] 20 µM | [7] 25.9 µM | [12] 13.9 µM | [8] 33.8 µM | [10] 20 µM | [11] 15.7 µM
inactive: [9]
